Bioassay records from PubChem BioAssay.
CYP2C9 act – CYP2C9 (human) activation; P11712; recombinant CYP2C9, luciferin-H conversion, luminescence; hits give high values; factor 1 = untreated enzyme, 0 = blocked; activation factor at 5 µM; actives 1.4% (n = 96,000); AID 1024;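 active means activation factor of 2 or more for CYP2C9 at a 5 µM dose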;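 further: 0 = sulfaphenazole-blocked wells and 1 = vehicle-only wells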
Target sequence (P11712 whole entry, looked up): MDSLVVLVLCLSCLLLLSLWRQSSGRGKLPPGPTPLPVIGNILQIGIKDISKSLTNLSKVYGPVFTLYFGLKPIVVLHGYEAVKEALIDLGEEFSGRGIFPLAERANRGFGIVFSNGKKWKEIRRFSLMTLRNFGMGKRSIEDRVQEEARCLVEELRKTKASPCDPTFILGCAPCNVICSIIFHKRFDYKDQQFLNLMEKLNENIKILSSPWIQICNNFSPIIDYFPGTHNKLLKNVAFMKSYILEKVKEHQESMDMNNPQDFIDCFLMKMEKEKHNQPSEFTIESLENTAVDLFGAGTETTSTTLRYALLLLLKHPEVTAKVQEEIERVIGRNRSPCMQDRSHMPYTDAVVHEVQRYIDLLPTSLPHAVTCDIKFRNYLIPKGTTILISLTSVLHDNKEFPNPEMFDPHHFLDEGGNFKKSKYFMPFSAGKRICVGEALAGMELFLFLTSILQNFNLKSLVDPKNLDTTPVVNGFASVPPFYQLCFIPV
Cav32 inh – blocks human Cav3.2 T-type calcium channel; B-score at 10 µM; Cav3.2-expressing cells, Fluo-4 calcium fluorescence FDSS; hits give low values; O95180; actives 4% (n = 100,000);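 active means single-dose well whose peak fluorescence ratio is a statistical outlier from its plate by either plate-standardised score or position-corrected B-score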
CYP2C9 inh – human CYP2C9 inhibition | actives 20% (n = 96,000) | CYP2C9 Supersomes, luciferin-H conversion, luminescence | P11712 | inhibition, % at 5 µM;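 active means blocking of liver enzyme CYP2C9 beyond about 50% at 5 µM, limit read from the data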
CYP2C19 inhib – human CYP2C19 inhibition | P33261 | CYP2C19 Supersomes, luciferin-H EGE luminescence, 30 min | inhibition, % at 5 µM | actives 21% (n = 96,000) | AID 778;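 active means CYP2C19 inhibition above a set limit at 5 µM in the primary screen, cut at about 50% in these data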;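 further: plate controls were negative control wells for no effect and 2.5 mM tranylcypromine positive control for full effect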
CYP2C19 act – increases human CYP2C19 enzyme activity; recombinant CYP2C19, luciferin-H EGE luminescence; hits give high values; 0 = fully inhibited enzyme, 1 = untreated enzyme; activation factor at 5 µM; 96,000 tested, under 10 active; AID 1025;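 active means activation factor of at least 2 at 5 µM in the primary screen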;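 further: 0 = wells with 2.5 mM tranylcypromine and 1 = vehicle-only wells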
An asterisk follows results filed as active; nt = no result given. In the library only some 27% were active in any assay of this set; here they are far more common.

SMILES	CYP2C9 act	Cav32 inh	CYP2C9 inh	CYP2C19 inhib	CYP2C19 act
N#Cc1nc(COc2ccccc2F)oc1NCCCn1ccnc1	0.1	-2.6	90*	97*	0
Cc1cc(C2C(C#N)=C(N)OC3=C2C(=O)CC(C)(C)C3)c(C)s1 (centres undefined)	0.7	3.3	34	38	0.6
O=C(C1=C[C@H](c2ccccc2)C[C@H](OCc2ccc(CO)cc2)O1)N1CCN(Cc2ccc3c(c2)OCO3)CC1	nt	-0.43	nt	nt	nt
Cn1c(=O)c2c(nc(NCCCO)n2CCc2ccccc2)n(C)c1=O	nt	1.3	nt	nt	nt
O=C(CN1CCN(S(=O)(=O)c2ccc(Br)cc2)CC1)Nc1ccc2c(c1)OCO2	0.4	nt	63*	81*	0.2
Cc1ccn2cc(CNS(=O)(=O)c3ccc(Cl)s3)nc2c1	0.8	0.73	23	30	0.7
COc1ccc(-n2c(SCC(=O)Nc3sc4c(c3C#N)CCCC4)nnc2-c2ccccc2OC)cc1	nt	-6.3*	nt	nt	nt
Cc1cccc(N(C)C(=O)CCS(=O)(=O)c2cccc3nonc23)c1	0.8	1.6	20	94*	0.1
Cc1nc2c(-c3ccccc3)c(C)nn2c(C)c1CCC(=O)NC(C)CCc1ccco1 (centres undefined)	0.6	-5.7*	38	52*	0.5
COc1ccc(CCNC(=O)CSc2nc3cc(Cl)ccc3o2)cc1OC	0.3	0.055	66*	25	0.8
Cc1cc(C)n(Cc2ccc(NC(=O)c3ccc(COc4ccccc4Br)cc3)cc2)n1	0.2	nt	77*	31	0.7
Cc1oc(/C=N/NC(=O)CN(c2ccccc2Br)S(C)(=O)=O)cc1Br	nt	-2.2	nt	nt	nt
COc1ccccc1-c1cc2nc(C)c(CCC(=O)NC(C)CCc3ccco3)c(C)n2n1 (centres undefined)	0.1	-1.4	89*	90*	0.1
Cc1nnc(SCC(=O)Nc2ncc3c(n2)CC(c2ccccc2)CC3=O)s1 (centres undefined)	0.7	-0.045	28	1	1
COC(=O)C1=C(C)N(c2ccc(C)cc2)/C(=C/c2cccs2)C1=O	0.6	-0.55	43	6	0.9
COc1ccccc1N=c1oc2cc(O)ccc2cc1C(=O)NCC1CCCO1 (centres undefined)	1.6	-1.5	-60	21	0.8
CC(C)(C)CC(C)(C)NC(=O)CSCC(=O)Nc1ccc2ccccc2c1	nt	-3.1	nt	nt	nt
C=CCc1cccc2cc(C(=O)NCc3ccc(C(=O)OCC)o3)c(=O)oc12	0.6	0.73	40	44	0.6
COc1ccc(-c2csc(N(CCc3ccccc3)C(=O)COc3ccccc3)n2)cc1	0.1	nt	92*	20	0.8
CCCCOC(=O)/C(=C\c1ccc([N+](=O)[O-])o1)NC(=O)c1ccccc1	nt	0.68	nt	nt	nt
CC1CCCC(C)N1C(=O)CSc1nc(N)c(-c2ccccc2)c(=O)[nH]1 (centres undefined)	1.1	-0.55	-8	-19	1.2
Cc1[nH]c2ccc(C(=O)O)cc2c1C	0.8	2	19	99*	0
COc1ccc(Cc2nc(C(=O)Nc3ccccc3)cs2)cc1	0.1	-3.8*	90*	88*	0.1
CC1(C)CC(=O)C2=C(C1)N(Cc1cccnc1)C(=O)C2(NC(=O)c1ccc(F)cc1)C(F)(F)F (centres undefined)	0.8	1.8	23	20	0.8
CCn1c(SCC(=O)Nc2nc3ccccc3s2)nnc1-c1ccc(OC)cc1	1	nt	3	-5	1
SMILES	CYP2C9 act	Cav32 inh	CYP2C9 inh	CYP2C19 inhib	CYP2C19 act
O=C(Nc1ccc(S(=O)(=O)N2CCN(Cc3ccccc3)CC2)cc1)c1cnccn1	0.5	-0.56	52*	29	0.7
O=C(CCC1COc2ccccc2O1)NCc1ccccc1 (centres undefined)	0.7	-0.35	32	59*	0.4
COc1ccc(OC)c(S(=O)(=O)N2CCC(C(=O)NCc3ccccc3OC)CC2)c1	2.4*	-0.95	-144	35	0.7
COC(=O)N1CC(C)N(C(=O)OC)CC1C (centres undefined)	1	0.12	4	13	0.9
COc1ccccc1NS(=O)(=O)c1ccccc1C#N	2.7*	0.53	-174	58*	0.4
COCCNC(=O)CSc1nc(-c2ccccc2)c(-c2ccccc2)o1	0.3	nt	71*	82*	0.2
Cc1cc2nn(-c3cccc4ccccc34)nc2cc1NC(=O)c1cccs1	0.7	-4.3*	29	30	0.7
Cc1ccc(-c2csc(N3CCC(NS(=O)(=O)c4ccc5c(c4)OCCO5)CC3)n2)cc1	0.4	-2	63*	47	0.5
Cc1nnc(NC(=O)CSc2nnc(-c3ccc(S(=O)(=O)N4CCCC4)cc3)n2C)s1	nt	0.062	nt	nt	nt
O=C(NCc1ccco1)C1CCN(S(=O)(=O)c2cccc3cccnc23)CC1	1.4	0.1	-39	38	0.6
COC(=O)c1ccc(OC)c(CSc2nnc(COc3ccc(OC)cc3)o2)c1	0.3	-3	69*	38	0.6
COC(=O)CNC(c1ccccc1)c1cc(C)ccc1NC(=O)CNC(=O)OCc1ccccc1 (centres undefined)	0.1	-7.2*	94*	82*	0.2
Cc1cc(/C=N\NC(=O)CC(=O)NC2CCCCC2)c(C)n1-c1ccc(Cl)c(Cl)c1	1.1	-2.9	-8	-13	1.1
Cc1cc(Br)cn2ccnc12	1.2	nt	-18	-14	1.1
COc1ccc(C2OC(=O)CC2C(=O)NC2CCCCCC2)cc1OC (centres undefined)	0.8	0.68	21	10	0.9
COCCNC(=O)c1ccc2c(=O)n(Cc3ccco3)c(SCC(=O)NC3CCCC3)nc2c1	0.2	1.9	81*	52*	0.5
CCCCOc1ccc(/C(O)=C2/C(=O)C(=O)N(CCCOC)C2c2ccncc2)cc1C (centres undefined)	0.9	1.3	14	-1	1
CCOc1ccc(NC(=O)CSc2nc(C)c3c(c2C#N)CCCC3)cc1	1.1	0.47	-8	4	1
CCOc1ccccc1NC(=O)C1CCCCN1S(=O)(=O)c1ccc(F)cc1 (centres undefined)	2.9*	-1.7	-188	64*	0.4
Cn1c(=O)c2cc(S(=O)(=O)N3CCOCC3)ccc2n(C)c1=O	1.2	-0.035	-25	-16	1.2
CCCC(C)C(=O)Nc1nc(C)c(-c2csc(Nc3cc(OC)ccc3OC)n2)s1 (centres undefined)	0.5	0.12	53*	22	0.8
COc1ccc(S(=O)(=O)O/N=C2\CCCc3ccccc32)cc1	1.6	nt	-56	42	0.6
O=Nc1c(O)n(Cc2ccc(Cl)cc2)c2ccccc12	0.1	-0.44	90*	84*	0.2
Cc1cccc(C2NC(=O)c3c(sc(C)c3C)N2)c1O (centres undefined)	1.6	0.83	-59	-5	1.1
CCCC1CCc2c(sc(NC(=O)OCC)c2C#N)C1 (centres undefined)	nt	0.031	nt	nt	nt
SMILES	CYP2C9 act	Cav32 inh	CYP2C9 inh	CYP2C19 inhib	CYP2C19 act
CCCC(C)C(=O)N(Cc1ccccc1)c1ccccn1 (centres undefined)	0.5	0.56	51*	67*	0.3
CCN1N=C(c2ccccc2)Cn2c1nc1ccccc12	0.3	1.1	69*	58*	0.4
O=C(Nc1ccc(F)c(F)c1)c1cc(S(=O)(=O)N2CCN(c3ccccn3)CC2)ccc1F	0.7	-0.74	33	11	0.9
CCOC(=O)N1CCN(C(=O)CSCC(=O)Nc2nc(-c3ccc(Cl)s3)cs2)CC1	nt	-2.9	nt	nt	nt
CCOC(=O)C1CCN(C(=O)Cn2cc3c(n2)CCC(C)C3)CC1 (centres undefined)	1	0.19	0	39	0.6
COC(=O)C1CCN(C(=O)COC(=O)CC(NC(N)=O)c2ccc(Cl)cc2)CC1 (centres undefined)	0.7	-0.15	30	19	0.8
CC1Cc2ccccc2N1S(=O)(=O)c1cccc(C(=O)NC2CC2)c1 (centres undefined)	1.7	1.3	-70	36	0.6
O=C1CC(C(=O)Nc2ccc(O)c(C(=O)O)c2)C(c2ccccc2)O1 (centres undefined)	0.7	-0.13	29	-15	1.1
Cc1cc(C)c(N=C2CCCN2Cc2ccccc2)c(C#N)c1	nt	-4.8*	nt	nt	nt
